# Counter-ions that a name gives are not always drawn.
# System: NCI-H1688
# Experiment: inhibition of cell viability relative to untreated control (fraction); higher = stronger growth inhibition, active = 0.5 or more
# Conditions: 30 µM; 24 h
# Summary of the method: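 NCI-H1688 small cell lung cancer cells were plated in 96-well plates at 3 × 10^3 cells/well, and 24 h later they were exposed to a natural compound library (TargetMol) at 30 µM for 24 h at 37°C with 5% CO2. Viability was measured in triplicate using Cell Counting Kit-8, read as absorbance at 450 nm. Inhibition of cell viability is given as a fraction, calculated from viability normalised to untreated cells.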
row,Structure (SMILES),inhibition of cell viability
1,O=c1c(O[C@@H]2O[C@H](CO)[C@H](O)[C@H](O)[C@H]2O)c(-c2ccc(O)c(O)c2)oc2cc(O)cc(O)c12 [Hyperoside],-0.0387 (inactive)
2,COC1=CC(=O)C[C@@H](C)[C@]12Oc1c(Cl)c(OC)cc(OC)c1C2=O [Griseofulvin],0.615 (active)
3,N[C@H]1C(O)O[C@H](CO)[C@@H](O)[C@@H]1O (some centres undefined) [Glucosamine hydrochloride],0.0567 (inactive)
4,CC1(C)[C@@H](O)CC[C@]2(C)[C@H]3C(=O)C=C4[C@@H]5C[C@@](C)(C(=O)O)CC[C@]5(C)CC[C@@]4(C)[C@]3(C)CC[C@@H]12 [Enoxolone],-0.0418 (inactive)
5,CC1OC(OC2C(OC3CCC4(C)C(CCC5(C)C4CC=C4C6CC(C)(C)CCC6(C(=O)OC6OC(COC7OC(CO)C(O)C(O)C7O)C(O)C(O)C6O)CCC45C)C3(C)CO)OCC(O)C2O)C(O)C(O)C1O (centres undefined) [Dipsacoside B],0.235 (inactive)
6,C[C@]12CC[C@@H]3c4ccc(O)cc4CC[C@H]3[C@@H]1CC[C@@H]2O [Estradiol],0.296 (inactive)
7,Cc1cc2nc3c(=O)[nH]c(=O)nc-3n(C[C@H](O)[C@H](O)[C@H](O)CO)c2cc1C [Riboflavin],0.284 (inactive)
8,COc1ccc(C[C@H]2COC(=O)[C@@H]2Cc2ccc(O[C@@H]3O[C@H](CO)[C@@H](O)[C@H](O)[C@H]3O)c(OC)c2)cc1OC [Arctiin],0.0918 (inactive)
9,CC(C)C1=CC2=CC[C@@H]3[C@](C)(CCC[C@@]3(C)C(=O)O)[C@H]2CC1 [Abietic Acid],0.0466 (inactive)

# Reference: the supplement of paper PMC11634586
